Measurements from PubChem BioAssay (NCATS).
Several values for one entry are separate records, joined by “and”; a condition that tells them apart may be missing. Equal values may be shown once. Records with an inconclusive call do not appear. Activity calls are given as the source filed them. Unless noted, the call rests on the fitted dose curve; in most records, active means well fitted curve in the direction sought with a large enough effect; inconclusive means small, poorly fitted or top-dose-only effect, or another doubt; inactive means no such curve, though single readings can be large; an effect the other way counts as inactive or inconclusive.

Tests used:
[1] = Cell Viability - BJ (AID 421; calls by dose curve;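 further: potency means the concentration at half of the fitted maximal effect; cells exposed to compound for 40 hours at 37 °C before readout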); settings: BJ fibroblast viability, qHTS
Summary of the method: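 Normal human BJ foreskin fibroblasts, 1500/well in complete medium, treated 40 hr at 37 °C. Cellular ATP by CellTiter-Glo luminescence; normalized to DMSO and 100 uM tamoxifen, AC50 from Hill fit.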

[2] = Cellular Toxicity (caspase-3) HepG2 (AID 654); settings: HepG2 caspase-3 activation, luminescence, 0% = DMSO only, 100% = tamoxifen; series mostly up to 92.2 µM;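 further: cells exposed to compound for 16 hours before reading; 0% = DMSO alone and 100% = caspase signal from 100 µM tamoxifen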
Summary of the method: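 HepG2 cells (1500/well) in complete medium were treated with compounds for 16 hr at 37 °C. Caspase-3/7 activity was then read as luminescence from peptide-aminoluciferin cleavage. AC50 came from Hill fits, normalized to DMSO and 100 uM tamoxifen.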

[3] = Cellular Toxicity (caspase-3) BJ (AID 658); settings: BJ fibroblasts, luminescence, normalized: DMSO 0%, staurosporine 100%; series mostly up to 91.7 µM
Summary of the method: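 Luminescent aminoluciferin-substrate cleavage reports caspase 3/7 activity in normal human BJ fibroblasts after 16 hr compound exposure at 37 °C. Normalized to DMSO (basal) and 10 uM staurosporine (100%); AC50 from Hill fit of concentration-response.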

[4] = Cellular Toxicity (caspase-3) MRC-5 (AID 659); settings: MRC-5 cells, luminescence, normalized: DMSO 0%, 10 µM staurosporine 100%; series mostly up to 91.7 µM
Summary of the method: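 Luminescence from caspase-cleaved aminoluciferin substrate (Caspase-Glo 3/7, 1 hr RT) reports caspase 3/7 activity in MRC-5 lung fibroblasts after 16 hr compound exposure. Normalized to DMSO basal and 10 uM staurosporine as 100%; AC50 from Hill fits.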

[5] = Cellular Toxicity (caspase-3) Hek293 (AID 664); settings: HEK293 caspase-3 activation, DMSO = 0%, 100 µM tamoxifen = 100%; at 92.2 µM (top of the series);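 further: cells exposed to compound for 16 h at 37 °C before readout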
Summary of the method: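 HEK293 cells were exposed to compounds in complete medium for 16 hr at 37 °C, then caspase-3/7 activity was read by Caspase-Glo 3/7 luminescence after 20 min at room temperature. Data normalized to DMSO and 100 uM tamoxifen; AC50 from Hill fits.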

[6] = Cellular Toxicity (caspase-3) N2a (AID 665); settings: N2a cells, luminescence, normalized: DMSO 0%, 10 µM staurosporine 100%; series mostly up to 92.2 µM;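 further: compound exposure lasted 16 h at 37 °C before readout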
Summary of the method: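 Mouse N2a neuroblastoma cells (1500/well) were treated with compounds for 16 h at 37 °C, then caspase-3/7 activity was read by Caspase-Glo luminescence after 1 h at room temperature. Data were normalized to DMSO and 10 uM staurosporine; AC50 from Hill fits.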

[7] = Cellular Toxicity (caspase-3) NIH 3T3 (AID 666); settings: NIH 3T3 caspase-3 activation, apoptosis/toxicity; series mostly up to 92.2 µM;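 further: caspase signal read after 16 h compound exposure; 0% = DMSO basal and 100% = 100 µM tamoxifen stimulation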
Summary of the method: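 Mouse NIH 3T3 fibroblasts (1000 cells/well) were treated with compound for 16 hr at 37°C in complete medium; caspase-3/7 activity was read by Caspase-Glo luminescence. Normalized to DMSO and 100 uM tamoxifen; AC50 from Hill fits.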

[8] = Cell Viability - LYMP2-001 (AID 921); settings: LYMP2-001 lymphoblastoid cell viability; series mostly up to 92.2 µM;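 further: 0% = DMSO only and full inhibition = tetraoctylammonium bromide control wells; nearly all actives have a fitted effect of over 70% in size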
Summary of the method: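 Human lymphoblastoid LYMP2-001 cells, 2500 per well, in complete medium, treated 24 h at 37 C. Viability from cellular ATP by CellTiter-Glo luminescence; AC50 from Hill-equation fits of qHTS concentration-response.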

[9] = MultiTox-Fluor Cytotoxicity Assay - LYMP1-001 - Dead Cells (AID 946); settings: LYMP1-001 lymphoblastoid cells, dead-cell protease fluorescence; series mostly up to 92.2 µM;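 further: 0% = DMSO and 100% = tetraoctylammonium bromide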
Summary of the method: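 LYMP1-001 lymphoblastoid cells (2500/well) treated 16 h at 37 C. Dead-cell protease cleavage of bis-AAF-R110 read at Ex/Em 485/520. Normalized to DMSO and 15 uM tetraoctylammonium bromide; AC50 from Hill fits.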

[10] = MultiTox-Fluor Cytotoxicity Assay - LYMP1-002 - Live Cells (AID 955); settings: LYMP1-002 lymphoblastoid live-cell protease fluorescence viability; series mostly up to 46.1 µM; further: on the % scale 0 is the no-effect control and ±100 the full control effect
Summary of the method: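 Human lymphoblastoid LYMP1-002 cells, 2500/well in complete medium, rested 5 hr at 37 C, then exposed to compounds for 16 hr at 37 C. Live-cell protease cleavage of GF-AFC read by fluorescence (Ex/Em 405/510) after 60 min at room temperature; AC50 from Hill fits.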

[11] = MultiTox-Fluor Cytotoxicity Assay - LYMP1-003 - Dead Cells (AID 961); settings: LYMP1-003 lymphoblastoid cells, dead-cell protease fluorescence; series mostly up to 92.2 µM;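 further: 0% = DMSO and 100% = tetraoctylammonium bromide; nearly all actives have a fitted effect of over 70% in size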
Summary of the method: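 LYMP1-003 human lymphoblastoid cells (2500/well) exposed to compound 16 h at 37 C in complete medium; dead-cell protease read with bis-AAF-R110 fluorescence (Ex/Em 485/520) after 60 min at room temperature. Normalized to DMSO and 15 uM tetraoctylammonium bromide; AC50 from Hill fit.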

[12] = MultiTox-Fluor Cytotoxicity Assay - LYMP1-003 - Live Cells (AID 962); settings: LYMP1-003 lymphoblastoid cells, MultiTox-Fluor live-cell protease fluorescence; series mostly up to 92.2 µM;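 further: 0% = DMSO only and full loss = 92 µM tetraoctylammonium bromide; cytotoxic hits lower the live-cell protease signal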
Summary of the method: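 LYMP1-003 human lymphoblastoid cells (2500/well) in complete medium were preincubated 5 hr at 37 C, then exposed to compounds for 16 hr at 37 C. Live-cell protease cleavage of GF-AFC read by fluorescence (Ex/Em 405/510); AC50 from Hill fits.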

[13] = Cell Viability - LYMP2-021 (AID 974); settings: LYMP2-021 lymphoblastoid cells viability; series mostly up to 92.2 µM;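 further: compound exposure lasts 24 hours at 37 °C; on the % scale 0 is the no-effect control and ±100 the full control effect; nearly all actives have a fitted effect of over 55% in size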
Summary of the method: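 Human lymphoblastoid cells (2500/well) were preincubated 5 hr at 37 C, then exposed to compounds for 24 hr at 37 C in complete medium. Intracellular ATP was read by CellTiter-Glo luminescence; AC50 came from Hill-equation fits of concentration-response data.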

[14] = Cell Viability - LYMP2-025 (AID 976); settings: LYMP2-025 lymphoblastoid cell viability; series mostly up to 92.2 µM;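 further: plate controls were DMSO only for no effect and tetraoctylammonium bromide control for full effect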
Summary of the method: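 Human lymphoblastoid LYMP2-025 cells (2500/well) were pre-incubated 5 hr at 37 C, then treated with compounds for 24 hr at 37 C in complete medium. Viability was read as intracellular ATP by CellTiter-Glo luminescence; AC50 from Hill fits.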

[15] = Cell Viability - LYMP2-006 (AID 978); settings: LYMP2-006 lymphoblastoid cell viability, qHTS; series mostly up to 92.2 µM; further: on the % scale 0 is the no-effect control and ±100 the full control effect; nearly all actives have a fitted effect of over 60% in size
Summary of the method: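 Human lymphoblastoid cells (LYMP2-006), 2500/well in complete medium, were treated with compound for 24 hr at 37 C. Cellular ATP was read by CellTiter-Glo luminescence after 30 min, and AC50 values came from Hill-equation fits of concentration-response data.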

[16] = Cell Viability - LYMP1-002 - Assay at 24 hr (AID 993); settings: LYMP1-002 lymphoblastoid cells viability; series mostly up to 92.2 µM; further: on the % scale 0 is the no-effect control and ±100 the full control effect
Summary of the method: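 Human lymphoblastoid LYMP1-002 cells, 2500/well in complete medium, were treated with compounds for 24 h at 37 C; intracellular ATP was read by CellTiter-Glo luminescence. AC50 values came from Hill-equation fits of qHTS concentration-response data.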

[17] = Cell Viability - LYMP1-002 - Assay at 40 hr (AID 994); settings: LYMP1-002 lymphoblastoid cell viability; series mostly up to 92.2 µM;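 further: 0% = DMSO only and full inhibition = 92 µM tetraoctylammonium bromide; nearly all actives have a fitted effect of over 60% in size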
Summary of the method: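 Human lymphoblastoid cells, 2500/well in complete medium, were preincubated 5 hr at 37 C, then exposed to compounds for 40 hr at 37 C. Intracellular ATP was read by CellTiter-Glo luminescence after 30 min at room temperature; AC50 from Hill-equation fits.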

[18] = qHTS Assay for Identification of Small Molecule Inducers of Hypoxia Response (AID 2120; active means well fitted curve in the direction sought with a large enough effect in the signal ratio, with a control signal flat, not every such curve was filed as active; the % refers to the signal ratio; further: 0% is about no effect); settings: hypoxia response reporter cells, beta-lactamase ratio readout; series mostly up to 104 µM
Summary of the method: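 HRE-beta-lactamase reporter in CellSensor HRE-bla ME-180 cells, 2500 cells/well in Opti-MEM with 0.5% dialyzed FBS; compounds tested as titration series, 17 h at 37 degrees C. CCF4 substrate 2.5 h at room temperature; AC50 from 460/530 nm ratio.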

[19] = biological target: Peroxisome proliferator-activated receptor alpha (Homo sapiens) (UniProt Q07869); assay: qHTS assay for small molecule agonists of the peroxisome proliferator-activated receptor alpha (PPARalpha) signaling pathway (AID 651778); settings: PathHunter PPARalpha complementation, chemiluminescence, 6 h; stronger effect = higher value; further: % of control where 0% means no effect
Sequence of Peroxisome proliferator-activated receptor alpha (Homo sapiens) (Q07869 whole entry, looked up): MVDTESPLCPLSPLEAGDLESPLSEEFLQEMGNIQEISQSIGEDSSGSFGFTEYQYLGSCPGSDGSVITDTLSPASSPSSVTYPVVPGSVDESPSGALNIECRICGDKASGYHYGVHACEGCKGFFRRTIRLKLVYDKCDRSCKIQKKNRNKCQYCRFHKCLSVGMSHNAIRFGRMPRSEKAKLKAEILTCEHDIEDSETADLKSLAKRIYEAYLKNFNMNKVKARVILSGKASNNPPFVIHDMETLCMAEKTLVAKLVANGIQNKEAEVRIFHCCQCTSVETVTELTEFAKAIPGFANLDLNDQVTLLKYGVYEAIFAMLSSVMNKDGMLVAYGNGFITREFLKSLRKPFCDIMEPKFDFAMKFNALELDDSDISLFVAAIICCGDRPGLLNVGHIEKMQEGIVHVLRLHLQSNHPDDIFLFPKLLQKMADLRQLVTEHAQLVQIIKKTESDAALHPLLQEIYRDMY
Summary of the method: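 Cells plated at 2,000/well and held overnight at 37 C, 5% CO2, then compound added by pin tool for 6 hr; after PathHunter detection reagent and 60 min at room temperature, chemiluminescence from enzyme complementation was read.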

[20] = qHTS assay for cell viability of the p53RE-bla HCT-116 cell line (AID 743292); settings: p53RE-bla HCT-116 viability, ATP luminescence, 16 h; series mostly up to 95 µM; further: on the % scale 0 is the no-effect control and ±100 the full control effect; nearly all actives have a fitted effect of over 55% in size
Summary of the method: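 Quantitative high-throughput format: compounds in DMSO were pinned onto p53RE-bla HCT-116 cells (4,000/well) and incubated 16 h at 37 C. Total intracellular ATP, read by CellTiter-Glo luminescence, reflects viable cell number.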

CCCCCCCCCCCCCl
inactive: Potency [1] > 92 µM | outcome [2] | outcome [3] | outcome [4] | caspase-3 activation [5] 2.31% | outcome [6] | Potency [7] | Potency [8] | outcome [9] | outcome [10] | Potency [11] | outcome [12] | Potency [13] | Potency [14] | Potency [15] | Potency [16] | Potency [17] | Potency [18] | max response [19] -2.89% | Potency [20]

ClCc1ccccn1
inactive: Potency [1] > 92 µM | outcome [2] | outcome [3] | outcome [4] | caspase-3 activation [5] 0.273% | outcome [6] | Potency [7] | Potency [8] | outcome [9] | outcome [10] | Potency [11] | outcome [12] | Potency [13] | Potency [14] | Potency [15] | Potency [16] | Potency [17] | Potency [18] | max response [19] -1.73% and -0.41% | Potency [20]

Cl/C=C/Cl
inactive: Potency [1] > 92 µM | outcome [2] | outcome [3] | outcome [4] | caspase-3 activation [5] -0.612% | outcome [6] | Potency [7] | Potency [8] | outcome [9] | outcome [10] | Potency [11] | outcome [12] | Potency [13] | Potency [14] | Potency [15] | Potency [16] | Potency [17] | Potency [18] | max response [19] -4.81% | Potency [20]

c1ccc(P(c2ccccc2)c2ccccc2)cc1
inactive: Potency [1] > 92 µM | outcome [2] | outcome [3] | outcome [4] | caspase-3 activation [5] -0.936% | outcome [6] | Potency [7] | Potency [8] | outcome [9] | outcome [10] | Potency [11] | outcome [12] | Potency [13] | Potency [14] | Potency [15] | Potency [16] | Potency [17] | Potency [18] | max response [19] -4.42% | Potency [20]

CCCCCc1cc(O)cc(O)c1
inactive: Potency [1] > 92 µM | outcome [2] | outcome [3] | outcome [4] | caspase-3 activation [5] 1.25% | outcome [6] | Potency [7] | Potency [8] | outcome [9] | outcome [10] | Potency [11] | outcome [12] | Potency [13] | Potency [14] | Potency [15] | Potency [16] | Potency [17] | Potency [18] | max response [19] -5.69% | Potency [20]

c1ccc2c(c1)CCNC2
inactive: Potency [1] > 92 µM | outcome [2] | outcome [3] | outcome [4] | caspase-3 activation [5] -0.664% | outcome [6] | Potency [7] | Potency [8] | outcome [9] | outcome [10] | Potency [11] | outcome [12] | Potency [13] | Potency [14] | Potency [15] | Potency [16] | Potency [17] | Potency [18] | max response [19] 5.32% | Potency [20]

C/C=C/CC#N
inactive: Potency [1] > 92 µM | outcome [2] | outcome [3] | outcome [4] | caspase-3 activation [5] 1.26% | outcome [6] | Potency [7] | Potency [8] | outcome [9] | outcome [10] | Potency [11] | outcome [12] | Potency [13] | Potency [14] | Potency [15] | Potency [16] | Potency [17] | Potency [18] | max response [19] -3.98% | Potency [20]
